A selection: hits, their analogues and other compounds. The true share with any hit is near 10%.
HEK cytotox = HEK 293 cell cytotoxicity; HEK 293 viability, ATP luminescence (CellTiter-Glo), 48-72 h; Potency, µM (titrated, usually from 115 µM), for inactives: at the highest dose activity change, negative = cytotoxicity, hits mostly inhibitors; actives 6.6% (n = 94,000); AID 1345083; also: % is scaled to controls: 0 for no effect and ±100 for the full control effect; nearly all actives have a fitted effect of over 60% in size
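HEK 293 cells seeded at 250 cells/well were exposed to compound for 48 or 72 hr at 37 degree Celsius. Viability taken as ATP content by CellTiter-Glo luminescence.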
GPT2 inhibitor = GPT2 alanine aminotransferase inhibition; Recombinant GPT2, coupled pyruvate oxidase/HRP Amplex Red fluorescence; Potency, µM (doses to about 57.7 µM), inactives show top-dose activity change, negative = inhibition, actives largely listed as inhibitors; actives 0.25% (n = 100,000); AID 1671188; also: % is scaled to controls: 0 for no effect and ±100 for the full control effect; nearly all actives have a fitted effect of over 60% in size
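Recombinant GPT2 (10ng/uL) with 250uM a-KG and 2mM L-alanine, 30 min at room temperature, in HEPES pH 7.5 buffer. Pyruvate detected by pyruvate oxidase/HRP/Amplex Red fluorescence after 30 min in the dark; AOA (50uM) as positive control.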
Luciferase inh = Photinus pyralis luciferase inhibition; AID 1347043; Potency, µM (top dose mostly 115 µM), most hits filed as inhibitors; purified P. pyralis luciferase, luminescence, biochemical; P08659; actives 2.5% (n = 76,000); also: % is scaled to controls: 0 for no effect and ±100 for the full control effect; nearly all actives have a fitted effect of over 65% in size
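Inhibitors were tested against purified firefly luciferase in a biochemical, low-substrate format (both substrates at 10uM) and luminescence measured with a CCD imager.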
NIH3T3 tox = kills NIH 3T3 cells. NIH 3T3 viability, CellTiter-Glo ATP luminescence, 48-72 h. Potency, µM (doses to about 96.7 µM), inactives show at the highest dose activity change, negative = cytotoxicity, usual class: inhibitors. actives 4.3% (n = 94,000). AID 1345082; also: % is scaled to controls: 0 for no effect and ±100 for the full control effect; nearly all actives have a fitted effect of over 55% in size
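Mouse fibroblast NIH 3T3 cells, 400 per well, received compound via pintool and were incubated for 48 or 72 hr prior to CellTiter-Glo ATP luminescence measurement.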
hNpr1 antagonist = antagonists of human natriuretic peptide receptor Npr1; HEK293 hNpr1 GloSensor cGMP, ANP-stimulated luminescence; Potency, µM (top dose mostly 46.3 µM), for the others: at the highest dose activity change, negative = inhibition, actives largely listed as inhibitors; actives 1.6% (n = 76,000); calls by dose curve; also: % is scaled to controls: 0 for no effect and ±100 for the full control effect; nearly all actives have a fitted effect of over 60% in size
Target sequence (P16066 whole entry, looked up): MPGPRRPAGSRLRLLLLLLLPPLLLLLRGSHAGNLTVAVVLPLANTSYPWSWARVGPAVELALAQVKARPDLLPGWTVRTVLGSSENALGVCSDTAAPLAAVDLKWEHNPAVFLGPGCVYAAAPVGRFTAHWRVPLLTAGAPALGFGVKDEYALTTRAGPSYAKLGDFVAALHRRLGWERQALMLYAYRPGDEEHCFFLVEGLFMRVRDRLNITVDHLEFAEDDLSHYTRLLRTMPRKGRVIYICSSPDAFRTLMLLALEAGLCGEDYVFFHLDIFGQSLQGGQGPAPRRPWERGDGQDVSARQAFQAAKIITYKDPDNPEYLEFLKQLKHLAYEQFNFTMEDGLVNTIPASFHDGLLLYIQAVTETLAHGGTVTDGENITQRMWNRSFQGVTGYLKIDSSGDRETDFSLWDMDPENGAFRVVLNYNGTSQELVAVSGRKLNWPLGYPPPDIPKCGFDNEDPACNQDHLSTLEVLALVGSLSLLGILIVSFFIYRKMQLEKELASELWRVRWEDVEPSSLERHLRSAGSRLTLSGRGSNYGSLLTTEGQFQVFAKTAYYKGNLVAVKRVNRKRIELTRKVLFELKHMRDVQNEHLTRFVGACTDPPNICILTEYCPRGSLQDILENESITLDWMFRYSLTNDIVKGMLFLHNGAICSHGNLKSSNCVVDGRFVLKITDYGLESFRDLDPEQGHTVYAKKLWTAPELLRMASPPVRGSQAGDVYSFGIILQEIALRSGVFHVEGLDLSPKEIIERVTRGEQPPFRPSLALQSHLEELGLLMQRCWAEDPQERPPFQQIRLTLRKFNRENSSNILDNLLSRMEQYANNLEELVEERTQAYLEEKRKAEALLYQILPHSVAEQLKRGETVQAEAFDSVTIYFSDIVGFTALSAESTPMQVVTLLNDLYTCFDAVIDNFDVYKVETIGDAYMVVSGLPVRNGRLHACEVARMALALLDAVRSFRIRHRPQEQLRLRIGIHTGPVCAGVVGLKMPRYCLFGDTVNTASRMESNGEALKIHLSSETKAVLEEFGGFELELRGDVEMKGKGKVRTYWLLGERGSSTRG
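HEK293 cells stably expressing human Npr1 and cGMP GloSensor pGS-40F, loaded 2 h with 2% GloSensor reagent, given compound 30 min at room temperature. Luminescence read before and 20 min after 0.1 nM hNppA.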
Npr1 antag conf = confirmation of human Npr1 natriuretic peptide receptor antagonists; HEK293 hNpr1 cGMP GloSensor luminescence, ANP-stimulated; actives 76% (n = 1,400); Potency, µM (titrated, usually from 57.6 µM), for the others: at the top dose activity change, negative = inhibition, most hits filed as inhibitors; shares compounds with hNpr1 antagonist; calls by dose curve; also: nearly all actives have a fitted effect of over 70% in size
NPR2 antag = antagonizes human Npr2, subtype selectivity check | shares compounds with hNpr1 antagonist | HEK293 hNpr2 GloSensor cGMP luminescence, CNP-stimulated | Potency, µM (titrated, usually from 57.6 µM), without a hit: at the highest dose activity change, negative = inhibition, actives largely listed as inhibitors | actives 67% (n = 1,400); calls by dose curve; also: nearly all actives have a fitted effect of over 70% in size
FLuc inh counter = inhibits firefly luciferase, false Npr1 antagonist flag; shares compounds with hNpr1 antagonist; purified FLuc enzyme, luminescence, Km substrate; Potency, µM (highest dose often 57.6 µM), without a hit: top-dose activity change, negative = inhibition, actives largely listed as inhibitors; actives 0.7% (n = 1,400); also: 0% is about no effect
GloSensor ctrl = control cell line activity, Npr1 antagonist counter-screen. actives 69% (n = 1,400). Potency, µM (titrated, usually from 57.6 µM), inactives show at the top dose activity change, negative = inhibition, actives largely listed as inhibitors. shares compounds with hNpr1 antagonist. HEK293 GloSensor cGMP, SNP-stimulated, luminescence; calls by dose curve; also: % is scaled to controls: 0 for no effect and ±100 for the full control effect; nearly all actives have a fitted effect of over 70% in size
* = called active by the depositor; [ ] = another dose, or the depositor's remark. Unless noted, calls follow the shape of the dose curve; as a rule, active = well fitted curve in the direction sought with a large enough effect; inconclusive = small, poorly fitted or top-dose-only effect, or another doubt; inactive = no such curve, though single readings can be large; an effect the other way counts as inactive or inconclusive. Potency is read from the fitted curve at half-maximal effect.

How did N#Cc1ccc(CN2CCc3nc(C(=O)NCc4cccc(F)c4)oc3CC2)cc1 do in these assays?
HEK cytotox: inconclusive; GPT2 inhibitor: 0%[88.5 µM]; Luciferase inh: inactive; NIH3T3 tox: inconclusive; hNpr1 antagonist: inconclusive; Npr1 antag conf: 40µM*; NPR2 antag: inconclusive; FLuc inh counter: 3%[86.2 µM]; GloSensor ctrl: 31µM*

Results for Cc1ccc(CNC(=O)CNC(=O)c2ccc(-c3cnc4ccccc4c3)cc2)o1 ?
HEK cytotox: inconclusive; GPT2 inhibitor: inactive; NIH3T3 tox: -28%

Results for Cc1ccc(NC(=O)Cn2ccn3nc4c(c3c2=O)CCCCC4)c(C)c1 ?
HEK cytotox: -15%; GPT2 inhibitor: 4%; Luciferase inh: inconclusive; NIH3T3 tox: -26%; hNpr1 antagonist: -2%

What do the screens show for `O=C(NC1CCOCC1)c1ccc2c(c1)OCCN(c1cccc(OC(F)(F)F)c1)C2`?
HEK cytotox: 32µM*; GPT2 inhibitor: -11%[88.5 µM]; Luciferase inh: inactive; NIH3T3 tox: inconclusive; hNpr1 antagonist: inconclusive; Npr1 antag conf: 40µM*; NPR2 antag: inconclusive; FLuc inh counter: 4%[86.2 µM]; GloSensor ctrl: 44µM*

What do the screens show for `Cc1ccccc1NCc1nc2c(n1Cc1ccccc1)C(=O)N(C)CCN2`?
HEK cytotox: inconclusive; GPT2 inhibitor: -11%[88.5 µM]; Luciferase inh: inactive; NIH3T3 tox: -13%[138 µM]; hNpr1 antagonist: -22%[70.6 µM]

How did COc1ccc(C(=O)N2CCC3(CC2)N=C(c2cccc(Br)c2)NO3)cc1F do in these assays?
HEK cytotox: inconclusive; GPT2 inhibitor: inactive; Luciferase inh: inactive; NIH3T3 tox: inconclusive; hNpr1 antagonist: inconclusive; Npr1 antag conf: inconclusive; NPR2 antag: inconclusive; FLuc inh counter: 6%; GloSensor ctrl: 27µM*

What do the screens show for `Cc1ccc(-c2ncc(C(=O)N3CCC[C@H](N)C3)c(=O)[nH]2)cc1`?
HEK cytotox: 4%; GPT2 inhibitor: -9%; Luciferase inh: inactive; NIH3T3 tox: -3%; hNpr1 antagonist: 6%

Results for N#Cc1ccc(NC(=S)N[C@H]2CO[C@H]3[C@@H]2OC[C@H]3OC(=O)Nc2ccccc2)cc1 ?
HEK cytotox: 35µM*; GPT2 inhibitor: -8%[88.5 µM]; Luciferase inh: inactive; NIH3T3 tox: inconclusive; hNpr1 antagonist: 22µM*; Npr1 antag conf: 18µM*; NPR2 antag: 22µM*; FLuc inh counter: -7%[86.2 µM]; GloSensor ctrl: 18µM*

How did Cc1cnc(-c2ccncc2)n1CCNC(=O)CCC1CCCC1 do in these assays?
HEK cytotox: -23%; GPT2 inhibitor: inactive; Luciferase inh: inactive; NIH3T3 tox: -16%; hNpr1 antagonist: 6%

How did CN(Cc1ccc(N2CCCCC2)cc1)C(=O)c1ccc2c(c1)C(O)CCCCCN2C (centres undefined) do in these assays?
HEK cytotox: 35µM*; GPT2 inhibitor: -2%; Luciferase inh: inactive; NIH3T3 tox: inconclusive; hNpr1 antagonist: 14µM*; Npr1 antag conf: 24µM*; NPR2 antag: 22µM*; FLuc inh counter: 0%; GloSensor ctrl: 27µM*

Results for COc1cccc(C(=O)N(C)Cc2ccc(F)cc2)c1 ?
HEK cytotox: -28%[172 µM]; GPT2 inhibitor: -8%[88.5 µM]; Luciferase inh: inactive; NIH3T3 tox: -19%[138 µM]; hNpr1 antagonist: 0%[70.6 µM]

What do the screens show for `O=C(c1cc(F)ccc1F)N1CCCC(n2cc(-c3nc(-c4ccccc4)no3)nn2)C1` (centres undefined)?
HEK cytotox: 40µM*; GPT2 inhibitor: -5%; Luciferase inh: inconclusive; NIH3T3 tox: inconclusive; hNpr1 antagonist: 11µM*; Npr1 antag conf: 19µM*; NPR2 antag: 19µM*; FLuc inh counter: inconclusive; GloSensor ctrl: 17µM*

What do the screens show for `CC(C)(C)c1noc(-c2nnn3c2COC(c2ccc(F)cc2)C3)n1` (centres undefined)?
HEK cytotox: inconclusive; GPT2 inhibitor: inactive; Luciferase inh: inactive; NIH3T3 tox: -17%; hNpr1 antagonist: inconclusive; Npr1 antag conf: inconclusive; NPR2 antag: inconclusive; FLuc inh counter: 3%; GloSensor ctrl: -24%

What do the screens show for `c1ccc(Cn2cc(CNc3ncncn3)cn2)cc1`?
HEK cytotox: -25%; GPT2 inhibitor: -17%[11.5 µM]; Luciferase inh: inactive; NIH3T3 tox: -26%; hNpr1 antagonist: -1%

What do the screens show for `O=C1N(CC2CC2)CCOC12CCN([S+](=O)([O-])c1ccc(C(F)(F)F)cc1)CC2`?
HEK cytotox: inconclusive; GPT2 inhibitor: -14%[88.5 µM]; Luciferase inh: inactive; NIH3T3 tox: inconclusive; hNpr1 antagonist: 11µM*; Npr1 antag conf: 18µM*; NPR2 antag: 20µM*; FLuc inh counter: -1%[86.2 µM]; GloSensor ctrl: 11µM*

What do the screens show for `COc1ccc(NC(=O)c2cccc3c2CCN3C(=O)c2ccc(F)cc2)c(OC)c1`?
HEK cytotox: 32µM*; GPT2 inhibitor: inconclusive; Luciferase inh: inactive; NIH3T3 tox: inconclusive; hNpr1 antagonist: 18µM*; Npr1 antag conf: 24µM*; NPR2 antag: 24µM*; FLuc inh counter: -12%; GloSensor ctrl: 22µM*

What do the screens show for `COc1cc(NC(=O)c2cc3c(=O)[nH]c(C)cn3n2)cc(OC)c1OC`?
HEK cytotox: -29%; GPT2 inhibitor: -15%; Luciferase inh: inconclusive; NIH3T3 tox: inconclusive; hNpr1 antagonist: -1%
